Results published in PubChem BioAssay (NCATS).
Activity calls are given as the source filed them. A call without a number means that no potency is given here. Calls come from the whole dose curve; as a rule, active = well fitted curve in the direction sought with a large enough effect; inconclusive = small, poorly fitted or top-dose-only effect, or another doubt; inactive = no such curve, though single readings can be large or run the other way.

assay: Validation qHTS assay for inhibitors of Activation Induced Cytidine Deaminase (AID): UDG Counterscreen signal (AID 1347427); conditions: biochemical UDG counterscreen, fluorescence signal; series mostly up to 115 µM
Summary of the method: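 Fluorescence at 560 nm excitation, 665 nm emission reports UDG signal after 250 mM NaOH (2x) addition and 30 min. Enzymes (AID 1 uM, UDG 2 U/mL, at 4/3x) preincubated 10 min with compound, then 4 h with 4x 250 nM DJC20/DJC23 substrate at room temperature.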

Compound | Potency
CCc1c(C(=O)NCCc2ccc(N3CCCCC3)cc2)[nH]c2ccc(Cl)cc12 | inactive
C[N+](C)(C)CC(=O)[O-] | inactive
N=C(N)SCCc1ccc(CCSC(=N)N)cc1 | inactive
CC(C)ON([C@@H](C(=O)NO)C(C)C)S(=O)(=O)c1ccc(-c2ccccc2)cc1 | inactive
Cc1ccccc1CNc1ncnc2c1ncn2C1OC(CO)C(O)C1O (stereo not given) | inactive
O=C(O)[C@@H]1C[C@@H](C(=O)O)N1 | inactive
OC[C@H]1O[C@@H](n2cnc3c(Nc4ccccc4)ncnc32)[C@H](O)[C@@H]1O | inactive
N.N.O=C(O)C1(C(=O)O)CCC1.[Pt] | inactive
O=C1O/C(=C/Br)CCC1c1cccc2ccccc12 (stereo not given) | inactive
COc1ccccc1N1CCN(CCCCNS(=O)(=O)c2cccc3c(N(C)C)cccc23)CC1 | inactive
NC(=S)NCCC[C@H](N)C(=O)O | inactive
CCCCC/C=C\CC(O)/C=C/c1cccc(CC(O)CCCCO)n1 (stereo not given) | inactive
Cc1nc2sccn2c(=O)c1CCN1CCC(=C(c2ccccc2)c2ccc(F)cc2)CC1 | inactive
CN=c1nc(-c2ccccc2)n(-c2ccccc2)s1 | inactive
Nc1ncnc2c1c(I)cn2[C@@H]1C[C@H](N)[C@@H](O)[C@H]1O | inactive
CO/S(=N\S(=O)(=O)c1ccc(Cl)cc1)c1ccc([N+](=O)[O-])cc1 (stereo not given) | inactive
O=C(O)[C@@H]1C[C@H](C(=O)O)N1 | inactive
O=C(O)/C=C/C(O)c1ccc(Cl)cc1 (stereo not given) | inactive
COc1ccccc1N1CCN(CCN(C(=O)c2ccc(I)cc2)c2ccccn2)CC1 | inactive
C=CC(=O)c1ccc(CCCCCC)cc1 | inactive

Compound | Potency
N#C/C(=C\c1ccc(O)c(O)c1)C(=O)NCCCc1ccccc1 | inactive
C#CCN1C(C)=C(C(=O)OC)C(c2cccc([N+](=O)[O-])c2)C(C(=O)OCC)=C1C (stereo not given) | inactive
C[N+](C)(CCCCCC[N+](C)(C)CCCN1C(=O)c2cccc3cccc(c23)C1=O)CCCN1C(=O)c2cccc3cccc(c23)C1=O | inactive
N#C/C(=C\c1c[nH]c2ccccc12)C(=O)c1ccc(O)c(O)c1 | inactive
CCCCCCCCCCCCCCCCCC(=O)NCC(COP(=O)([O-])OCC[N+](C)(C)C)OCC (stereo not given) | inactive
O=c1[nH]c2cc(Cl)c(Cl)cc2[nH]c1=O | inactive
COc1cc2nc(N3CCN(C(=O)OCc4ccccc4)C(C(=O)NC(C)(C)C)C3)nc(N)c2cc1OC (stereo not given) | inactive
C[C@@H](NC(=O)/C(C#N)=C/c1ccc(O)c(O)c1)c1ccccc1 | inactive
CN(C)CCCO[C@@H]1[C@H]2OC(C)(C)O[C@H]2O[C@@H]1[C@H](O)CO | inactive
O=C(O)CC1CC(c2ccccc2)=NO1 (stereo not given) | inactive
CCCn1c(=O)c2[nH]c(-c3ccc(OCC(=O)NCCN)cc3)nc2n(CCC)c1=O | inactive
NCCNC(=O)c1ncsc1-c1cccc(F)c1 | inactive
CCCCCCCCCCCCCCCCCCNC(=O)OCC(COP(=O)([O-])OCC[n+]1ccsc1)OC (stereo not given) | inactive
CCCCN1CCC(n2c(=O)[nH]c3ccccc32)CC1 | inactive
CCCCCC(O)c1cccc(OCc2ccc3ccccc3n2)c1 (stereo not given) | inactive
CN1CCC[C@H]1c1cccnc1 | inactive
CCCCCCCCCCCCCCCC(=O)NCC(COP(=O)([O-])OCC[N+](C)(C)C)OCC (stereo not given) | inactive
CCCC1(C)C(C#N)(C#N)C1(C#N)C#N | inactive
Cc1ccc(C(=O)O[C@H](C(=O)O)[C@@H](OC(=O)c2ccc(C)cc2)C(=O)O)cc1 (tested in a mixture with another compound) | inactive
Ic1ccc(N2CCN(Cc3c[nH]c4ncccc34)CC2)cc1 | inactive
